# Only some compounds are listed: those with a hit (about 4.6% of all), similar ones and a draw of the others.
# NALP3 yeast inh = inhibitors of NALP3 inflammasome in yeast. Yeast reconstituted NLRP3/ASC/caspase-1, beta-gal luminescence, 24 h. inhibition, % at 10 µM. actives 0.39% (n = 330,000);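 active = inhibition of 50% or more; inactive = inhibition below 50%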
# tim23-1 inh = tim23-1 yeast growth inhibition. actives 1.3% (n = 330,000). inhibition, % at 20 µM. S. cerevisiae tim23-1 growth, BacTiter-Glo luminescence, 24 h;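 active = growth inhibition of the mutant yeast at or above 50%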;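 note: temperature-sensitive mutant grown at 25 °C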
# SKKanGAS inh = SKKanGAS growth inhibition | AID 1662 | inhibition, % at 7.5 µM | actives 1.3% (n = 300,000) | S. pyogenes SKKanGAS, kanamycin growth, BacTiter-Glo, 6 h;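 active = mean replicate score, as percent of positive control median, at least 50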;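 note: strain carries kanamycin resistance gene driven by streptokinase promoter and grows in 40 µg/ml kanamycin; loss of luminescence reflects streptokinase promoter inhibition or plain growth inhibition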
# TIM10 inh = growth inhibitors of TIM10 yeast strain; inhibition, % at 10 µM; S. cerevisiae TIM10 strain growth, BacTiter-Glo luminescence, 24 h; actives 1.4% (n = 330,000);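 active = inhibition of 40% or more at the single tested concentration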;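 note: wild-type TIM10 isogenic control strain grown at permissive 25 °C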
# tim10-1 inh = growth inhibitors of tim10-1 mutant yeast. S. cerevisiae tim10-1 ts strain growth, BacTiter-Glo, 24 h. inhibition, % at 20 µM. actives 2.2% (n = 330,000). AID 463190;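 active = inhibition of at least 40%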;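 note: mutant grown at 25 °C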
# Hits are given with their value; n = inactive; x = no result given.
SMILES,NALP3 yeast inh,tim23-1 inh,SKKanGAS inh,TIM10 inh,tim10-1 inh
COc1cc(OC)c(NC(=O)c2sc3ncn(CC(=O)N4CCN(c5ccccn5)CC4)c(=O)c3c2C)cc1Cl,n,n,50.3,n,n
C[C@]12CC[C@@H]3c4ccc(OC(=O)c5ccccc5)cc4CC[C@H]3[C@@H]1CC[C@@H]2O,n,n,84,n,n
CN1CCN(c2nc(-c3ccc(Cl)s3)cs2)CC1,n,n,n,n,n
O=C(COC(=O)/C=C/C(=O)OCC(=O)Nc1ccccc1F)Nc1ccccc1F,n,n,n,n,n
COc1ccc(Br)c(C(=O)Nc2nc3ccccc3[nH]2)c1,n,n,n,n,n
O=C(Nc1nc(-c2cc(Cl)sc2Cl)cs1)c1cccs1,n,n,61,n,n
Cc1cccc(-n2[nH]c3c4c(ccc3c2=O)C(=O)c2ccccc2C4=O)c1,n,n,79.6,n,n
N#Cc1ccc(C(=O)Nc2nc3ccccc3[nH]2)cc1,n,n,n,n,n
COc1ccccc1C(=O)NNC(=S)NC(=O)c1sc2ccccc2c1Cl,n,n,94,n,n
Brc1ccc(C2C3=C(Nc4ncnn42)c2ccccc2OC3c2ccncc2)cc1 (configuration not stated),n,n,87.6,n,n
Cc1ccc(-c2n[nH]c3c2CCC3)cc1,n,n,55,n,n
Cc1ccc(-n2c(-c3ccc(Br)cc3)c[n+]3c2CCc2ccc4cccnc4c2-3)cc1,x,x,80.6,x,x
O=C(NC1CCCN(Cc2ccccc2F)C1)C1CCC1 (configuration not stated),n,n,n,n,n
COc1cc(/C=N/Nc2cccc3cccnc23)cc(OC)c1O,n,n,n,n,n
CCOC(=O)c1c(C)[nH]c(C(=O)COc2ccc3ccc(=O)oc3c2)c1C,n,n,x,n,n
COc1cc(C(=O)N/N=C/c2ccc(OC(=O)c3ccccc3Cl)c(OC)c2)ccc1O,n,n,66.4,n,n
CCCC1CC(C(=O)NC(C(C)Cl)C2OC(SC)C(O)C(O)C2O)N(C)C1 (configuration not stated),n,n,106,n,n
CC1(C)CC(=O)C=C(c2cccs2)C1,n,n,n,n,n
Cc1cc(C(=O)Nc2ccc3c(c2)CCC3)ccc1[N+](=O)[O-],n,n,n,n,n
O=C(CSc1nc2c(cnn2-c2ccccc2)c(=O)[nH]1)N1N=C(c2cccs2)CC1c1ccc(F)cc1 (configuration not stated),n,n,50.6,n,n
CCOc1ccc(Nc2nc(N3CCCCC3)nc(N3CCCCC3)n2)cc1,n,n,62.5,n,n
CCOc1ncccc1C(=O)Nc1ccc(C)cn1,n,n,n,n,n
CC(=O)O[C@H]1C[C@@]2(C)[C@@H](C[C@@H](O)[C@H]3[C@@]4(C)CC[C@@H](O)[C@@H](C)C4CC[C@@]32C)/C1=C(\CCC=C(C)C)C(=O)O (some centres not stated),x,x,73.4,x,x
COc1ccc(CNC(=S)Nc2ccccc2)cc1,n,n,n,n,n
COc1cccc(CN2CC(C(=O)N3CCN(c4ccc(Cl)cc4)CC3)CCC2=O)c1 (configuration not stated),n,n,n,n,n
SMILES,NALP3 yeast inh,tim23-1 inh,SKKanGAS inh,TIM10 inh,tim10-1 inh
O=C(CS(=O)CC(=O)N(CC(=O)NC1CCCC1)c1ccccc1F)Nc1ccc(F)cc1 (configuration not stated),n,n,n,n,n
CCC[C@@H]1C[C@@H](C(=O)NC(C(C)Cl)[C@H]2O[C@H](SC)[C@H](O)[C@@H](O)[C@H]2O)N(C)C1 (some centres not stated),n,n,106,n,n
Cc1ccc(/C=N/NC(=O)CN2CCN(S(=O)(=O)c3ccc(Br)cc3)CC2)s1,n,n,n,n,n
CCc1nnc(NC(=O)C2Cc3ccccc3CN2S(=O)(=O)CC)s1 (configuration not stated),n,n,n,n,n
S=c1[nH]nc(COc2ccccc2)n1/N=C/c1c(Cl)cccc1Cl,n,n,n,n,n
CN1CCN(C2=Cc3ccc(Cl)cc3Sc3ccc(F)cc32)CC1,n,n,60.3,n,n
COC(=O)c1c(NC(NC(=O)C(C)C)C(Cl)(Cl)Cl)sc2c1CCCC2 (configuration not stated),n,n,57.7,n,n
O=C1CCCC(=O)C1=C1SCCCS1,n,n,n,n,n
O=C(Nc1nc(-c2ccccn2)cs1)C1CC1,n,n,51,n,n
CCOC(=O)[C@H]1[C@H]2COc3cc(OC)ccc3[C@@H]2N2C(=O)CN(Cc3ccc(OC)cc3)C(=O)[C@@]12C,n,n,x,n,n
O=C(/C=C/c1ccc(F)cc1)NC(=S)NNC(=O)c1cnccn1,n,n,108.7,n,n
CN1CCN(C2Cc3cc(F)ccc3Sc3ccc(Cl)cc32)CC1 (configuration not stated),n,n,n,n,n
Cc1cc(O)c2c(-c3ccccc3)cc(=O)oc2c1,n,n,x,n,n
Cc1cc(Oc2ccc(Cl)cc2)nc(-c2ccccc2O)n1,n,n,53,n,n

# Compound activity from PubChem BioAssay.
